Records with an inconclusive call do not appear. Activity calls are given as the source filed them. Unless noted, calls come from the whole dose curve; as a rule, active = well fitted cell-killing curve with a large enough effect; inconclusive = small, poorly fitted or top-dose-only effect; inactive = flat fitted curve, though single readings scatter.
How the values were obtained:
[1] = Cell Viability - LYMP2-025 (AID 976);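 note: series mostly up to about 92 µM; plate controls were DMSO only for no effect and tetraoctylammonium bromide control for full effect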
In short: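 Luminescent ATP readout after 24 hr treatment of a human lymphoblastoid line (LYMP2-025, 2500 cells/well, 37 C). Reagent developed 30 min at room temperature; AC50 fitted with the Hill equation.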

[2] = Cell Viability - LYMP2-002 (AID 977);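 note: series mostly up to about 92 µM; compound exposure lasted 24 h at 37 °C; plate controls were DMSO only for no effect and 92 µM tetraoctylammonium bromide for full effect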
In short: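 Human lymphoblastoid cells, 2500/well, complete medium; 5 h 37 C settle; compound 24 h 37 C; CellTiter-Glo, 30 min RT; luminescence. Decrease in ATP = cytotoxicity; AC50 via Hill equation.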

[3] = Cell Viability - LYMP2-006 (AID 978); note: series mostly up to about 92 µM; % is set by controls: 0 for no effect and ±100 for the full control effect; nearly all actives have a fitted effect of over 60% in size
In short: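 Cells are seeded at 2500 per well and rested 5 hr at 37 C. Compounds are added across a concentration series for 24 hr at 37 C, after which ATP is quantified by luciferase luminescence.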

[4] = Cell Viability - LYMP2-008 (AID 980); note: % is set by controls: 0 for no effect and ±100 for the full control effect; nearly all actives have a fitted effect of over 60% in size
In short: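 Measured: ATP-dependent luminescence, proportional to viable cell number, in human lymphoblastoid cells treated 24 hr with compound in complete culture medium. Values are AC50s from Hill-equation modelling of qHTS titrations.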

[5] = Cell Viability - LYMP2-010 (AID 981); note: nearly all actives have a fitted effect of over 55% in size; note: potency is the fitted concentration of half-maximal effect
In short: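 This 24 hr viability screen uses LYMP2-010 lymphoblastoid cells, quantifies ATP via luciferase luminescence, and derives AC50 from Hill fits of qHTS concentration-response data.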

[6] = Cell Viability - LYMP2-014 (AID 983);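 note: series mostly up to about 92 µM; plate controls were DMSO only for no effect and 92 µM tetraoctylammonium bromide for full effect; nearly all actives have a fitted effect of over 50% in size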
In short: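 Quantitative HTS in lymphoblastoid cells: 24 hr compound exposure, then CellTiter-Glo ATP luminescence. Positive control was tetraoctylammonium bromide, 6.4pM to 92 uM.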

[7] = Cell Viability - LYMP2-024 (AID 988); note: nearly all actives have a fitted effect of over 60% in size; note: potency is the fitted concentration of half-maximal effect
In short: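 Cells at 2500 per well received compound for 24 hr after a 5 hr settling period. Viability was scored by CellTiter-Glo luminescence, with AC50 from Hill fits.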

[8] = Cell Viability - LYMP2-026 (AID 989); note: % is set by controls: 0 for no effect and ±100 for the full control effect; nearly all actives have a fitted effect of over 50% in size
In short: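 Acute toxicity screen in complete culture medium, with 24 hr compound exposure at 37 C. Viability read as cellular ATP via luciferase reaction, with tetraoctylammonium bromide (6.4pM to 92 uM) as positive control.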

[9] = Cell Viability - LYMP1-002 - Assay at 24 hr (AID 993); note: % is set by controls: 0 for no effect and ±100 for the full control effect
In short: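 Viability was judged from intracellular ATP using a luciferase read-out, following a 24-hour compound incubation at 37 C of lymphoblastoid cells seeded at 2500 per well. Concentration-response data were fitted to the Hill equation for AC50.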

[10] = qHTS Assay for Identification of Small Molecule Inducers of Hypoxia Response (AID 2120; active = well fitted curve in the direction sought with a large enough effect in the signal ratio, with a control signal flat, not every such curve was filed as active; the % refers to the signal ratio; note: 0% is about no effect)
In short: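 HRE-bla ME-180, 2500 cells/well, 0.5% dialyzed FBS medium; cpd titration, 17 h 37 degrees C; CCF4 2.5 h RT; Ex 405, Em 460/530 ratio -> %Activity, AC50.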

[11] = biological target: Estrogen receptor (Homo sapiens) (UniProt P03372); experiment: qHTS assay for small molecule antagonists of estrogen receptor alpha signaling (AID 588513; active = well fitted curve in the direction sought with a large enough effect in the signal ratio, with a control signal flat, not every such curve was filed as active; the % refers to the signal ratio; note: % is set by controls: 0 for no effect and ±100 for the full control effect)
Estrogen receptor (Homo sapiens), sequence (P03372 whole entry, looked up): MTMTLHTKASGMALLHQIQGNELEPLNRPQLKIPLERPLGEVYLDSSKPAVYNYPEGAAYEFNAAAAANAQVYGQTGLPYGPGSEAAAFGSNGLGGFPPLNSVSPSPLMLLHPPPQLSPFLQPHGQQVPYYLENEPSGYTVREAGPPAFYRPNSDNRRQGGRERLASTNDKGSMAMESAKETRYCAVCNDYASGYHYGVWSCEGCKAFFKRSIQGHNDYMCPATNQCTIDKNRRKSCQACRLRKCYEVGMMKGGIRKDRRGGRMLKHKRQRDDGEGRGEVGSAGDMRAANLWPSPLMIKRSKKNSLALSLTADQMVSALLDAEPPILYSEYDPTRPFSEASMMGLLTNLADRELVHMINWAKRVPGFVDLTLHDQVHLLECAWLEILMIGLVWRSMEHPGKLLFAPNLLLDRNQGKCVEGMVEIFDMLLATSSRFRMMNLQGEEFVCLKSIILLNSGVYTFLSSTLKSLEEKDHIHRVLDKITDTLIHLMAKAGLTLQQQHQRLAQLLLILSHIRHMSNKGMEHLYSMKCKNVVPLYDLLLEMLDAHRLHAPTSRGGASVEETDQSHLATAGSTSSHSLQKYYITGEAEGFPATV
In short: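 Fluorescence from CCF4 substrate after 2 h at room temperature gave reporter activity; cells had been exposed to compound and 0.5nM 17-beta-estradiol for 18 h at 37 C. Hill-equation fitting yielded IC50 and maximal response.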

[12] = Cell Viability - LYMP2-007 (AID 979);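 note: cells exposed to compound for 24 h before reading; 0% = DMSO only and the negative end = 92 µM tetraoctylammonium bromide; nearly all actives have a fitted effect of over 60% in size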
In short: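 Measured via luciferase-based ATP quantitation: lymphoblastoid cells, 24 hr compound exposure at 37 C, AC50 from Hill fits.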

[13] = Cell Viability - LYMP2-012 (AID 982);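 note: cellular ATP by luciferase luminescence where a drop means cytotoxicity; cells exposed to compound for one day before reading; 0% = DMSO only and full loss = 92 µM tetraoctylammonium bromide; nearly all actives have a fitted effect of over 55% in size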
[14] = Cell Viability - LYMP2-016 (AID 984); note: % is set by controls: 0 for no effect and ±100 for the full control effect; nearly all actives have a fitted effect of over 55% in size
In short: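 Cells were seeded at 2500 per well and rested 5 hr before a 24 hr compound exposure at 37 C. Viability was then gauged as cellular ATP by luciferase luminescence, with AC50 values fitted to the Hill equation.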

[15] = Cell Viability - LYMP2-018 (AID 985);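 note: plate controls were DMSO only for no effect and tetraoctylammonium bromide at 92 µM for full effect; nearly all actives have a fitted effect of over 50% in size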
In short: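 In this qHTS viability assay, cells are treated for 24 hr and cellular ATP is quantified by luciferase-based luminescence, with tetraoctylammonium bromide as positive control.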

[16] = Cell Viability - LYMP2-020 (AID 986);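 note: series mostly up to about 92 µM; plate controls were DMSO only for no effect and tetraoctylammonium bromide at 92 µM for full effect; nearly all actives have a fitted effect of over 55% in size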
In short: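 Cells at 2500 per well receive a 24 hr compound exposure at 37 C. Viability is measured as ATP-dependent luciferase luminescence, with AC50 modeled from qHTS concentration-response curves.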

[17] = Cell Viability - LYMP2-022 (AID 987)
In short: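 In this qHTS cytotoxicity screen, compound titrations were incubated 24 hr at 37 C with human lymphoblastoid cells in complete medium. Luciferase-based ATP luminescence provided the viability signal.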

[18] = Cell Viability - LYMP1-002 - Assay at 40 hr (AID 994)
In short: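 Concentration-dependent ATP loss after 40 hr treatment at 37 C defined toxicity; AC50 values were obtained by fitting the standard Hill equation.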

[19] = biological target: Estrogen receptor (Homo sapiens) (UniProt P03372); experiment: qHTS assay for small molecule agonists of estrogen receptor alpha signaling (AID 588514; calls by dose curve;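 note: 0% = vehicle only and 100% = reference agonist; nearly all actives have a fitted effect of over 70% in size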)
In short: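 Fluorescence from CCF4 cleavage reports ER-alpha-driven beta-lactamase expression in HEK 293 cells treated 18 hrs at 37 C. Data normalized to 17-beta-estradiol (20 nM) and DMSO, fitted to Hill equation.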

[20] = biological target: Androgen receptor (Homo sapiens) (UniProt P10275); experiment: qHTS assay for small molecule agonists of androgen receptor signaling (AID 588515; active = well fitted curve in the direction sought with a large enough effect in the signal ratio, with a control signal flat; the % refers to the signal ratio; note: % is set by controls: 0 for no effect and ±100 for the full control effect); conditions: AR-UAS-bla HEK293, beta-lactamase ratio, agonist 16 h; active compounds read high
Androgen receptor (Homo sapiens), sequence (P10275 whole entry, looked up): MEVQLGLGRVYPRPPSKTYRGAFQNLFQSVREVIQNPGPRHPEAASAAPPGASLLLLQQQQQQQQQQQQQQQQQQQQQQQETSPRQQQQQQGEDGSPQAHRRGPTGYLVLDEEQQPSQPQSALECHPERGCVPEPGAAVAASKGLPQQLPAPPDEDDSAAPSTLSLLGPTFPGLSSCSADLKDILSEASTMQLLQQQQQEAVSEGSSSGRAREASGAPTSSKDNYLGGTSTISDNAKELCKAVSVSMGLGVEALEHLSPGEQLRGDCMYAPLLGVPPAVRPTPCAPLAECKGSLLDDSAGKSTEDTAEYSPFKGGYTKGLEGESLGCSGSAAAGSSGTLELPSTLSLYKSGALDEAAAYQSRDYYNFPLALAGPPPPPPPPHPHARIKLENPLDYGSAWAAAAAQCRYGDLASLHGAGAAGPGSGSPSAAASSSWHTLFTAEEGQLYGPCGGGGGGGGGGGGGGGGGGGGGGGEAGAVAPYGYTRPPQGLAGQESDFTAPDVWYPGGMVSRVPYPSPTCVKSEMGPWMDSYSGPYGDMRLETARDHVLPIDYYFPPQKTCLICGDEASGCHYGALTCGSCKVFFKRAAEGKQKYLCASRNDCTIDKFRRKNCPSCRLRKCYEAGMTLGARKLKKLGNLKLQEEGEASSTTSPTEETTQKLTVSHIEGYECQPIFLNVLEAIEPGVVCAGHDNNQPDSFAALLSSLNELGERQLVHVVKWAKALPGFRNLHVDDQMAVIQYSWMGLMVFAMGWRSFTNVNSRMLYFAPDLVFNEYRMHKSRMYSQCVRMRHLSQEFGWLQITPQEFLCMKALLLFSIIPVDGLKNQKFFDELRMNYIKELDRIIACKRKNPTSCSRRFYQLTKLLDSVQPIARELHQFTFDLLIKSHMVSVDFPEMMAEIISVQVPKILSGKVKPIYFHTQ
In short: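 Stimulation of an AR-responsive β-lactamase reporter in GripTite HEK293 cells was measured after 16 h compound exposure at 37 °C, via CCF4 fluorescence after 2 h RT. EC50 from Hill fits, normalized to R1881 at 30 nM.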

O=Nc1ccc(NO)cc1
inactive: Potency [1] | Potency [2] | Potency [3] | Potency [4] | Potency [6] | outcome [8] | Potency [9] | outcome [10] | outcome [11]
active: Potency [5] 50.1 µM | Potency [7] 39.8 µM

CC=C(Cl)Cl
inactive: Potency [1] | Potency [2] | Potency [3] | Potency [12] | Potency [4] | Potency [5] | Potency [13] | Potency [6] | Potency [14] | Potency [15] | Potency [16] | Potency [17] | Potency [7] | outcome [8] | Potency [9] | Potency [18] | outcome [10] | outcome [11]

CCc1ccccc1O
inactive: Potency [2] | Potency [3] | Potency [12] | Potency [4] | Potency [5] | Potency [13] | Potency [6] | Potency [14] | Potency [15] | Potency [16] | Potency [17] | Potency [7] | outcome [8] | Potency [9] | Potency [18] | outcome [10] | outcome [11] | Potency [19]

O=[N+]([O-])c1cccc(Cl)c1
inactive: Potency [2] | Potency [3] | Potency [12] | Potency [4] | Potency [5] | Potency [13] | Potency [6] | Potency [14] | Potency [15] | Potency [16] | Potency [17] | Potency [7] | Potency [9] | Potency [18] | outcome [10] | outcome [11] | Potency [19]

CC(=C/C=C/C(C)=C/C=C/C=C(C)/C=C/C=C(C)/C=C/C(=O)O)/C=C/C(=O)O
inactive: Potency [1] | Potency [2] | Potency [3] | Potency [12] | Potency [4] | Potency [5] | Potency [6] | Potency [14] | Potency [15] | Potency [16] | Potency [17] | Potency [7] | outcome [8] | Potency [9] | Potency [18] | outcome [10] | outcome [11] | activation [20] 17%

O=C(O)/C=C/C(=O)O
inactive: Potency [1] | Potency [2] | Potency [3] | Potency [12] | Potency [4] | Potency [5] | Potency [13] | Potency [6] | Potency [14] | Potency [15] | Potency [16] | Potency [17] | Potency [7] | outcome [8] | Potency [9] | Potency [18] | outcome [10]

CC(=O)CC(C)C
inactive: Potency [1] | Potency [2] | Potency [3] | Potency [12] | Potency [4] | Potency [5] | Potency [13] | Potency [6] | Potency [14] | Potency [15] | Potency [16] | Potency [17] | Potency [7] | outcome [8] | Potency [9] | Potency [18] | outcome [10] | activation [20] 2.1%

Cc1ccccc1Br
inactive: Potency [1] | Potency [2] | Potency [3] | Potency [12] | Potency [4] | Potency [5] | Potency [13] | Potency [6] | Potency [14] | Potency [15] | Potency [16] | Potency [17] | Potency [7] | outcome [8] | Potency [9] | Potency [18] | outcome [10]
